For 46 molecules, Potency and activation results are on record in PubChem BioAssay (Tox21).

This assay can be described thus: p53 small molecule agonists, cell-based qHTS assay with human liver microsomes (AID 1963577).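 Also: p53 response element beta-lactamase reporter cells with liver microsomes plus NADPH.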 In short, it runs like this: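 Fluorescence of the beta-lactamase reporter in p53RE-bla cells, detected with LiveBLAzer substrate (2 h, room temperature, dark), served as the read-out after 16 h compound exposure at 37 C with human liver microsomes and NADPH, each 0.5 mg/mL final.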
Background: qHTS replaces the single test concentration by a dilution series.

Inconclusive results are not listed. Entries that show only a call come without a potency. Values without a mark were called inactive. Calls of active or inactive are those of the source. Calls follow the shape of the full dose curve. Numbered stars: 1 amine (or outer) side, 2 acyl side, 3 side chain; on linkers, the order of the positions; unused ones are H or OH. Bridge positions count the residues as written; N and C are the ends. Square brackets hold non-standard residues; d marks the D form. Peptide text beside a SMILES is read from it. I, II: the chains in the order shown. Actinocin(9to1) = Cc1c2oc3c(C)ccc(C(=O)[*:1])c3nc-2c(C(=O)[*:2])c(N)c1=O; NMeV = CN[C@H](C(=O)O)C(C)C; Sar = CNCC(=O)O

As for `Cc1c2oc3c(C)ccc(C(=O)N[C@@H]4C(=O)N[C@H](C(C)C)C(=O)N5CCC[C@H]5C(=O)N(C)CC(=O)N(C)[C@@H](C(C)C)C(=O)O[C@@H]4C)c3nc-2c(C(=O)N[C@@H]2C(=O)N[C@H](C(C)C)C(=O)N3CCC[C@H]3C(=O)N(C)CC(=O)N(C)[C@@H](C(C)C)C(=O)O[C@@H]2C)c(N)c1=O` (I: T[dV]P[Sar][NMeV] / II: T[dV]P[Sar][NMeV]; ester I:1-I:C, II:1-II:C; linker I:N-II:N via Actinocin(9to1)), the Potency result is “inactive”.

Regarding `O=c1[nH]c2ccccc2c(=O)n1CCCl`, the Potency result was “inactive”.

Regarding `CC(=O)CC(C)(C)C1CCCCC1`, the Potency result was “inactive”.

Take `Cc1ccccc1C`: the Potency result was “inactive”.

As to `CCC(CO)CO`, the Potency entry was “inactive”.

Take `NS(=O)(=O)c1cc2c(cc1C(F)(F)F)NC(Cc1ccccc1)NS2(=O)=O` (stereo unspecified): the Potency result was “inactive”.

With `CC(=O)c1sc(C)nc1C`, the Potency result is “inactive”.

In the case of `Cc1ccc(S(=O)(=O)NC(=O)NC2CCCCCCC2)cc1`, the Potency entry is “inactive”.

On to `CC1(C)CO[C@@H](CC(=O)O)CN1`, for which the Potency entry was “inactive”.

In the case of `CC(=O)OCC1=C(C(=O)O)N2C(=O)[C@@H](NC(=O)Cc3cccs3)[C@H]2SC1`, the Potency entry was “inactive”.

Regarding `O=C(O)c1cc(=O)c2c(OCC(O)COc3cccc4oc(C(=O)O)cc(=O)c34)cccc2o1`, the Potency result is “inactive”.

Take `COC(=O)CCCCC(=O)O`: the Potency result is “inactive”.

Take `CCC/C=C/CO`: the Potency entry is “inactive”.

For `C=C(C)C(=O)OCCOP(=O)(O)O`, the Potency result was “inactive”.

With `OCCOc1ccc(OCCO)cc1`, the Potency result is “inactive”.

As for `CCCCCCCC/C=C\CCCCCCCC(=O)OCCCC`, the activation was -3.86% [at 13.5 µM].

For `CCN(Cc1cccc(S(=O)(=O)O)c1)c1ccccc1`, the Potency result is “inactive”.

Consider `Oc1ccc(OCc2ccccc2)cc1`, for which the Potency result is “inactive”.

On to `OC/C=C/CO`, for which the Potency entry is “inactive”.

Turning to `NC(=O)Nc1ccccc1`, the Potency result was “inactive”.

With `Clc1ccc(C(c2ccccc2Cl)C(Cl)Cl)cc1` (stereo unspecified), the Potency result is “inactive”.

Regarding `c1ccc2cnccc2c1`, the Potency entry is “inactive”.

Regarding `c1ccc(CNc2ncnc3c2ncn3C2CCCCO2)cc1` (stereo unspecified), the Potency result is “inactive”.

For `CCOC(=O)NCCC[Si](OCC)(OCC)OCC`, the Potency entry was “inactive”.

As for `C=CC(=O)OCCCCCCCC`, the Potency result is “inactive”.

As for `COc1c2ccoc2cc2oc(=O)ccc12`, the Potency entry is “inactive”.

With `NC(=O)c1ccccc1Cl`, the Potency entry was “inactive”.

As for `O=C(O)c1ccc(CO)o1`, the Potency result is “inactive”.

Take `c1ccc2c(c1)CCc1ccccc1N2`: the Potency result was “inactive”.

For `CC(=O)Nc1ccc(C)cc1`, the Potency result was “inactive”.

`C=CC(O)CCCCC` (stereo unspecified): the Potency result is “inactive”.

For the molecule `CCc1occc(=O)c1O`, the Potency result is “inactive”.

As to `O=C1c2cccc(O)c2C(=O)c2c(O)cccc21`, the Potency result was “inactive”.

Regarding `CN(C)c1ccc(C(=N)c2ccc(N(C)C)cc2)cc1`, the Potency entry was “inactive”.

Take `NC(=O)NC1N=C([O][Al])NC1=O` (stereo unspecified): the Potency entry was “inactive”.

Take `CCN(CC#N)c1cccc(C)c1`: the Potency result is “inactive”.

For `Cc1ncc(CSSCc2cnc(C)c(O)c2CO)c(CO)c1O`, the Potency entry is “inactive”.

With `C/C(=C1\CCOC(=O)S1)N(C=O)Cc1cnc(C)nc1N`, the Potency result was “inactive”.

`CCOC(=O)CN`: the Potency result is “inactive”.

`O=C(CCS)OCC(COC(=O)CCS)(COC(=O)CCS)COC(=O)CCS`: the Potency entry was “inactive”.

Turning to `CC1=CCC(O)(C(C)C)CC1` (stereo unspecified), the Potency result was “inactive”.

As for `CC(=O)c1cc(C)oc1C`, the Potency result is “inactive”.

Turning to `CCCCC(CC)COCCO` (stereo unspecified), the Potency result was “inactive”.

Turning to `CC1CC(=O)CC(C)(C)C1` (stereo unspecified), the Potency entry is “inactive”.

`COC(=O)c1cc(Cl)ccc1OC`: the Potency result is “inactive”.

Turning to `CO[Si](CCCNCCNCCN)(OC)OC`, the Potency result was “inactive”.
